Compound activity: PubChem BioAssay, Broad Institute
The sample as a whole holds a higher share of hits than the screen did.
HDAC3 inhib: blocks human histone deacetylase 3; O15379; recombinant HDAC3, fluorogenic peptide/trypsin coupled, fluorescence; inhibition, % at 8.3 µM; 320,000 compounds, 0.15% hits; AID 2718; in the data active = inhibition above about 26%, passing the limit was not always enough
PDI turbidity: blocks human protein disulfide isomerase activity; 350,000 compounds, 0.052% hits; PDI insulin aggregation turbidity, A650, 90 min; AID 588391; P07237; inhibition, % at 10 µM;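 active = mean inhibition across replicates of 30% or more, whatever share of single replicates reach that level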
ERAP1 HTS inh: inhibitors of human ERAP1 aminopeptidase; Q9NZ08; recombinant ERAP1, Leu-AMC fluorescence, 60 min; inhibition, % at 10.7 µM; 340,000 compounds, 0.15% hits; AID 652197;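 active = mean replicate inhibition of at least 30%, or all replicates individually reaching that 30% level; inactive = mean below 30% and not every replicate reaching it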
ERp5 inh: blocks human ERp5 reductase activity on insulin; inhibition, % at 9.99 µM; ERp5 insulin aggregation, absorbance 650 nm, 90 min; AID 651711; 350,000 compounds, 0.05% hits; Q15084;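 active = mean replicate inhibition above about 25%, with every replicate also reaching it, limit read from the data, passing the limit was not always enough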
SIRT5 inh: blocks human SIRT5 desuccinylation of peptide | Q9NXA8 | 330,000 compounds, 1.1% hits | inhibition, % at 15 µM | Purified SirT5, succinyl-peptide AMC, trypsin-coupled fluorescence; in the data active = inhibition above about 15%
Target sequence (Q9NXA8 whole entry, looked up): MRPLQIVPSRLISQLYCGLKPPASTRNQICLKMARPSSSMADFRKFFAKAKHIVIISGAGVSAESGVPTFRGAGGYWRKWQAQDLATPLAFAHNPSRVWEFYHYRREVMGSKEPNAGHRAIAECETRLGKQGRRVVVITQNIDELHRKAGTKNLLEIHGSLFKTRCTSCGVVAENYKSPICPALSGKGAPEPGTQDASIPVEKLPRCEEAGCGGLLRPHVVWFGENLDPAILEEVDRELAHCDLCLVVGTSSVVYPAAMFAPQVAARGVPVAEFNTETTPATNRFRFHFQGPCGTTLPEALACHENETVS
Hits are given with their value; – = inactive; ? = inconclusive; · = no result shown; ! = not confirmed by another sample.

SMILES | HDAC3 inhib | PDI turbidity | ERAP1 HTS inh | ERp5 inh | SIRT5 inh
CCCN(C)C[C@H]1OCCCC[C@@H](C)Oc2ccc(NC(=O)Nc3ccc(F)cc3)cc2C(=O)N([C@H](C)CO)C[C@@H]1C | · | · | – | – | –
O=C(c1ccc(S(=O)(=O)N2CCCC2)cc1)N1CCN(Cc2ccc3c(c2)OCO3)CC1 | – | – | · | · | ·
Cc1noc(C)c1NC(=O)Nc1ccc2c(c1)C(=O)N([C@H](C)CO)C[C@H](C)[C@H](CN(C)S(=O)(=O)c1ccccc1)OCCCC[C@@H](C)O2 | · | · | – | – | –
O=C1c2ccccc2C(=O)c2c(Nc3ccc(CCO)cc3)ccc(O)c21 | – | – | – | – | –
Cc1noc(C)c1S(=O)(=O)Nc1cccc2c1O[C@@H](CN(C)S(=O)(=O)c1cccs1)[C@@H](C)CN([C@H](C)CO)C2=O | · | · | – | – | –
CCOCCCNCc1ccc(OCc2ccccc2C)c(OC)c1 | – | – | · | – | 20
C[C@H]1CN([C@@H](C)CO)S(=O)(=O)c2ccc(/C=C/c3ccccc3)cc2O[C@@H]1CN(C)C(=O)c1ccncc1 | · | · | – | – | –
Cc1ccc(S(=O)(=O)Nc2ccc3c(c2)C(=O)N([C@H](C)CO)C[C@H](C)[C@@H](CN(C)Cc2ccc(Cl)c(Cl)c2)OCCCC[C@H](C)O3)cc1 | · | · | – | – | 28
CCOC(=O)C1=CCC2C(=O)N(C3CCCCC3)C(=O)C12 (stereo not drawn) | · | · | – | – | 18
CC(C)C[C@H](NC(=O)c1nc[nH]c1C(=O)NCC(=O)OCc1ccccc1)C(=O)OC(C)(C)C | ? | – | – | – | 21
CC(C)NC(=O)NCC[C@@H]1CC[C@H](NC(=O)CCN2CCCCC2)[C@H](CO)O1 | · | · | – | – | –
Cc1c(Cl)cccc1NC(=O)Cc1cccs1 | – | – | – | – | 56.9
COc1ccc(S(=O)(=O)Nc2ccc3c(c2)CC(=O)N([C@@H](C)CO)C[C@@H](C)[C@@H](CN(C)Cc2ccc(C(F)(F)F)cc2)O3)cc1 | · | · | – | – | –
CC(=O)c1cccc(S(=O)(=O)NCC(C)(C)N2CCOCC2)c1 | – | – | – | – | 15.6
COc1ccc(C(=O)NCc2cc(C(C)C)no2)cc1OC1CCN(C(C)C)CC1 | – | – | – | – | –
C[C@@H]1CN([C@@H](C)CO)C(=O)CCCn2nncc2CO[C@H]1CN(C)Cc1ccc(Cl)c(Cl)c1 | · | – | – | – | 16.0!
Cc1cc(OC(=O)c2ccccc2)n(CCC#N)n1 | 87.5 | – | · | · | ·
CN(C)CC(=O)N[C@@H]1CC[C@@H](CC(=O)O)O[C@H]1CO | · | · | – | – | –
C[C@H](CO)N1C[C@H](C)[C@H](CN(C)C)Oc2cc(-c3ccc(C#N)cc3)ccc2S1(=O)=O | · | · | – | – | –
C[C@H](CO)N1C[C@H](C)[C@@H](CN(C)Cc2cccnc2)Oc2ncc(-c3ccccc3)cc2C1=O | · | · | – | – | –
CCC(=O)N1CC2(C1)[C@@H](c1ccccc1)[C@@H](CO)N2Cc1ccccc1OC | · | · | – | – | –
C[C@H]1CN([C@@H](C)CO)C(=O)c2cc(C#CC3CCCCC3)cnc2O[C@H]1CN(C)C(=O)NC1CCCC1 | · | · | – | – | –
COc1ccc2c3c([nH]c2c1)[C@H](CO)N(C(=O)C1CCCC1)CC31CCN(C(=O)NC(C)C)CC1 | · | · | – | – | –
CC(=O)N1[C@@H]2c3ccc(/C=C/c4ccccc4)c(=O)n3C[C@H]1[C@H](CO)[C@H]2C(=O)N1CCOCC1 | · | · | 88 | – | –
CCS(=O)(=O)N1CC2(C1)CN(S(=O)(=O)c1cn(C)cn1)[C@@H](CO)c1[nH]c3cc(OC)ccc3c12 | · | · | – | – | 30
SMILES | HDAC3 inhib | PDI turbidity | ERAP1 HTS inh | ERp5 inh | SIRT5 inh
COc1ccc2c3c([nH]c2c1)[C@@H](CO)N(C(=O)c1ccc(F)cc1)CC31CCN(C(=O)Nc2cccc(F)c2)CC1 | · | · | – | 63 | –
CCn1c(CCNC(=O)c2cccs2)nnc1SCC(=O)c1ccc(OC)cc1 | 27 | – | · | · | ·
COc1ccc(C(=O)O)nc1C | – | – | – | – | 17
Cc1cc2occ(CC(=O)NNC(=O)c3ccccc3)c2cc1C | – | – | – | 66.0 | –
COc1ccc2c3c([nH]c2c1)[C@H](CO)N(C(=O)NC(C)C)CC31CCN(C(=O)C2CCCC2)CC1 | · | · | – | – | –
Clc1ccc(C2=NCCN2)cc1 | – | – | – | – | 112
CC1CN(C(=O)/C(C#N)=C2\N=C(NC(=O)c3ccccc3Cl)c3ccccc32)CC(C)O1 (stereo not drawn) | · | · | – | – | 21
CC(C)C#Cc1ccc2c(c1)O[C@@H](CN(C)C)[C@@H](C)CN([C@@H](C)CO)S2(=O)=O | · | · | · | – | –
O=C(Cc1ccc(NC(=O)C2CCCN(C(=O)C3CC3)C2)cc1)Nc1cccc(C(=O)N2CCCCC2)c1 (stereo not drawn) | · | – | – | 32.1 | –
O=C(NCc1ccccc1)[C@@H]1[C@@H](CO)[C@@H]2Cn3c(cccc3=O)[C@@H]2N1Cc1ccccc1F | · | · | – | – | –
CN(C(=O)c1cccc(NC(=O)Cc2ccc(NC(=O)C3CCN(C(=O)C4CCCCC4)CC3)cc2)c1)C1CCCCC1 | · | – | – | – | 25.1
O=C(CC1SC(=O)N(c2ccccc2)C1=O)Nc1ccc(Br)cc1 (stereo not drawn) | 50 | – | – | – | –
CCN1CCc2c(sc(NC(=O)c3ccc(S(=O)(=O)N(C)CC4CCCO4)cc3)c2C(N)=O)C1 (stereo not drawn) | – | – | – | – | 24.4
CCCc1cc(=O)oc2c(CN(CC)CC)c(O)c(Cl)cc12 | – | – | 189 | – | –
O=C(Nc1ccc2c(c1)OCO2)N[C@H]1CC[C@H](CCNC(=O)C2CC2)O[C@@H]1CO | · | · | – | – | 31
CCOC(=O)c1ccccc1NC(=O)c1cccc([N+](=O)[O-])c1 | – | – | – | – | ·
O=S(=O)(Nc1cccc(-c2cn3c(n2)SCC3)c1)c1ccccc1F | – | – | 37 | – | –
OCCN(CCO)CC(O)CN(c1ccccc1)c1ccccc1 (stereo not drawn) | – | – | – | – | –
c1ccc(CNc2nc(NCc3cccs3)nc3ccsc23)cc1 | · | – | – | – | –
COC(=O)[C@H](CC(C)C)NS(=O)(=O)N(Cc1ccccc1)[C@@H](CC(C)C)C(=O)OC | 31 | – | · | – | ·
C[C@H]1CN([C@@H](C)CO)C(=O)CCCn2nncc2CO[C@@H]1CN(C)C(=O)c1ccc2ccn(C)c2c1 | · | – | – | – | 37.6!
COCC(=O)Nc1ccc2c(c1)C(=O)N(C)C[C@@H](OC)[C@@H](C)CN(Cc1ccccc1)[C@H](C)CO2 | · | · | – | – | –
C[C@H]1CCCCO[C@H](CN(C)Cc2ccc(Cl)c(Cl)c2)[C@@H](C)CN([C@@H](C)CO)C(=O)c2cc(NS(=O)(=O)c3ccccc3)ccc2O1 | · | · | – | – | –
CCC(C)(C)n1nnnc1C(c1cc2cc(OC)ccc2[nH]c1=O)N1CCc2ccccc21 (stereo not drawn) | – | – | · | · | ·
Cc1csc(NC(=O)CSc2sc3c(O)cc(=O)[nH]c3c2C#N)n1 | – | – | – | – | 41.6
